Experimental data from PubChem BioAssay.
Activity calls are given as the source filed them. How the calls were made is not given here.

molecular target: Botulinum neurotoxin type A (Clostridium botulinum) (UniProt P0DPI0); assay: BoNT/A light chain protease inhibitors, biochemical, multiplex microsphere flow cytometry, validation set (AID 588460); conditions: at 10 µM, hits give high values
Sequence (P0DPI0 whole entry, looked up): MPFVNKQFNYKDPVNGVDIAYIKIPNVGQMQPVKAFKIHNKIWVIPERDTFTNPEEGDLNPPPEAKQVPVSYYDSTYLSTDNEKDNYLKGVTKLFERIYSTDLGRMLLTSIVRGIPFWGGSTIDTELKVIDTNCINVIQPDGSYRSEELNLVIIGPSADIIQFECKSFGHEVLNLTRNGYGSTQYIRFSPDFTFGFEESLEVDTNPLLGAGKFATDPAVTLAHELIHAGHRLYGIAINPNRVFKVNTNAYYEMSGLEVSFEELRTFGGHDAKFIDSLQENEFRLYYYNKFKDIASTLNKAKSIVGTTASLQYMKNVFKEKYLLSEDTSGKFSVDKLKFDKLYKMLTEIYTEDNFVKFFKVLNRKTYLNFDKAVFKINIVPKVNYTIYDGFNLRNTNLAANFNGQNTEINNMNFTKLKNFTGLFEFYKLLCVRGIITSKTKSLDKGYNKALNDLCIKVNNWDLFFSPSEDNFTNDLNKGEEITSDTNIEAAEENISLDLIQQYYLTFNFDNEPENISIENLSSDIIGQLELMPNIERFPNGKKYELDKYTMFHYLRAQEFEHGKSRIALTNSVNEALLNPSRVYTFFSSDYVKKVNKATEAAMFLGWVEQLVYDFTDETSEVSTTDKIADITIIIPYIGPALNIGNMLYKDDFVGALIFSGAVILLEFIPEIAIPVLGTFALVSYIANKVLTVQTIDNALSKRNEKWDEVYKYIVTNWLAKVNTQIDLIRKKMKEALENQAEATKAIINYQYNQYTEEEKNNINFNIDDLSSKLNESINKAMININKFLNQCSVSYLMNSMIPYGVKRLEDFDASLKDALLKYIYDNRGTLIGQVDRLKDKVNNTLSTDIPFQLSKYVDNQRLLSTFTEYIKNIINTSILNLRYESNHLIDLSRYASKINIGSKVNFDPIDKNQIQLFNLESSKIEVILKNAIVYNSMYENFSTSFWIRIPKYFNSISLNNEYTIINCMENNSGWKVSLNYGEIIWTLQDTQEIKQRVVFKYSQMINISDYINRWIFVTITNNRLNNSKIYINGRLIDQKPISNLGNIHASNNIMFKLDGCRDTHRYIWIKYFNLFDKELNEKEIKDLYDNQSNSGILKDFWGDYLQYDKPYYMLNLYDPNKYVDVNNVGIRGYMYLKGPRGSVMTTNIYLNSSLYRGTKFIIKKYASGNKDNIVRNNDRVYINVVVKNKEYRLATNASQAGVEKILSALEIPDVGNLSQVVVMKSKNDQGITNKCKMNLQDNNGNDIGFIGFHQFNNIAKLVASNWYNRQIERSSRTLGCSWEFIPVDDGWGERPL

SMILES | inhibition
CCOCC(=O)Nc1nc2ccccc2s1 | 1.5% (inactive)
COc1ccc(-c2coc3cc(OC(=O)N4CCOCC4)ccc3c2=O)cc1 | -1.4% (inactive)
CCCCCCCCCC(=O)OCC(O)CO (stereo not given) | -2% (inactive)
Cc1ccc2[nH]c3c(c2c1)CCNC3=O | -0.5% (inactive)
CC(/C=C1\SC(=O)N(CCCC(=O)O)C1=O)=C\c1ccccc1 | 1.3% (inactive)
COc1ccc(C(CC(=O)N2CCOCC2)C(C)C)cc1 (stereo not given) | -1.9% (inactive)
CN(C)CCOC(C)(c1ccccc1)c1ccccn1 (stereo not given) | 0.5% (inactive)
COc1ccc2c(c1OC)C(=O)OC2C1c2c(cc3c(c2OC)OCO3)CCN1C (stereo not given) | -0.4% (inactive)
O=C(N1CCCC1)C12CC3CC(C1)CC(C(=O)N1CCCC1)(C3)C2 | -2.5% (inactive)
Cc1ccccc1NC(=O)NCCc1c[nH]c2ccccc12 | -0.2% (inactive)
COc1ccc2nc(NC(=O)Nc3ccccc3)sc2c1 | -2.6% (inactive)
C[C@]12CCC(=O)C=C1CC[C@@H]1[C@@H]2[C@@H](O)C[C@@]2(C)[C@H]1CC[C@]2(O)C(=O)CO | -1.4% (inactive)
CC1(C)O[C@@H]2C[C@H]3[C@@H]4C[C@H](F)C5=CC(=O)C=C[C@]5(C)[C@@]4(F)[C@@H](O)C[C@]3(C)[C@]2(C(=O)CO)O1 | 0.1% (inactive)
CC(C)CN1CC(C(=O)O)CC1=O (stereo not given) | -1.3% (inactive)
CCCCC[C@H](O)/C=C/[C@@H]1[C@@H](C/C=C\CCCC(=O)O)[C@H]2CO[C@@H]1C2 | -0.1% (inactive)
C/C(=N\NC(=O)C1(C)CC1(Br)Br)c1ccc([N+](=O)[O-])cc1 (stereo not given) | 0.4% (inactive)
CCCCNc1cc(C(=O)O)cc(S(N)(=O)=O)c1Oc1ccccc1 | 1.7% (inactive)
Nc1cnn(C2OC(CO)C(O)C2O)c(=O)n1 (stereo not given) | 0% (inactive)
COc1ccc(C2C3CCCCC3(O)CCN2C(=O)c2cccs2)cc1 (stereo not given) | 2.1% (inactive)
CC(C)CC(=O)NC(NC(=O)CC(C)C)c1cccc([N+](=O)[O-])c1 | -0.3% (inactive)

SMILES | inhibition
CC(=O)CSc1ncnc2c1cnn2-c1ccccc1 | 0.8% (inactive)
CCOc1ccc(N2C(=O)CC(NCCNc3ccc([N+](=O)[O-])cn3)C2=O)cc1 (stereo not given) | 1.6% (inactive)
CC1=CC(=O)c2ccccc2C1=O | -0.1% (inactive)
Cc1ncc([N+](=O)[O-])n1CC(O)CCl (stereo not given) | -0.1% (inactive)
COc1ccc(Cc2noc(CN(C)CC3(N4CCOCC4)CCCCC3)n2)cc1OC | 4.3% (inactive)
Cc1ccc(Nc2ncccc2C(=O)O)cc1C | -0.2% (inactive)
Cc1[nH]c2ccccc2c1C(=O)C(=O)NCc1ccco1 | -0.7% (inactive)
C#C[C@]1(O)CC[C@H]2[C@@H]3CCc4cc(OC)ccc4[C@H]3CC[C@@]21C | 0.4% (inactive)
COc1cc2c(cc1OC)C1(CCCC1)CNC2c1cccc([N+](=O)[O-])c1 (stereo not given) | 0.1% (inactive)
CC(=O)NC1C(OCCOc2ccc(Cl)cc2Cl)OC(COC(C)=O)C(OC(C)=O)C1OC(C)=O (stereo not given) | -0.3% (inactive)
C[C@H](NC(=O)Nc1ccccc1F)C(=O)O | -0.3% (inactive)
COc1ccc(CCN2C(=O)CSC2c2ccc(OC)c(OC)c2)cc1OC (stereo not given) | 0.4% (inactive)
CCN(CC)CCNC(=O)c1cc(S(C)(=O)=O)ccc1OC | 1.8% (inactive)
OCCN1CCN(CCCN2c3ccccc3Sc3ccc(Cl)cc32)CC1 | 0.8% (inactive)
COc1cccc(OC2OC3COC(C)(C)OC3C(O)C2NC(C)=O)c1 (stereo not given) | 0.2% (inactive)
CCSc1nc(O)c(C2OC(=O)c3c2ccc(OC)c3OC)c(=O)n1CC (stereo not given) | 0.5% (inactive)
Cc1ccc(CSCC(=O)NCCCN2CCOCC2)cc1 | -1.7% (inactive)
C[C@H]1C[C@H]2[C@@H]3CCC4=CC(=O)C=C[C@]4(C)[C@@]3(Cl)[C@@H](O)C[C@]2(C)[C@@]1(O)C(=O)CO | -0.1% (inactive)
CCn1cc(CN2N=C(C)CC2c2ccccc2)c(C)n1 (stereo not given) | 0% (inactive)
COC(=O)c1ccc2c(c1)C(=O)/C(=C/c1ccc(O)cc1)O2 | 0.7% (inactive)
